The text below walks through data of PubChem BioAssay.

One may read the inhibition as the drop in the measured response relative to a control, in per cent.

Test [1] in a line: yeast TOR pathway RPL19A-GFP modulators, primary screen, cell-based, S. cerevisiae, multiplex flow cytometry (AID 1862; in the data active = percent of DMSO control GFP below about 86%;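 note: lower values mimic rapamycin by blocking the RPL19A rise seen in DMSO cells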). To be noted: S. cerevisiae RPL19A-GFP strain, flow cytometry fluorescence, 3 h; at 10 µM; stronger effect = lower value.
A short description of test [2]: modulators of MEP2-GFP levels in yeast, primary screen, S. cerevisiae, multiplex flow cytometry (AID 1867;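 active = GFP response, as percent of the DMSO control, above the screen-wide mean plus 3 SD, about 139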;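 note: median GFP channel fluorescence of barcode-gated MEP2-GFP cells measured by flow cytometry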). To be noted: S. cerevisiae MEP2-GFP strain, 3 h, at 10 µM, stronger effect = higher value, 100% means same as DMSO wells. For orientation: In flow cytometry, cells or beads pass a laser one at a time.
Test [3] can be described thus: modulators of CIT2-GFP expression in yeast, primary screen, S. cerevisiae, GFP fusion, multiplex flow cytometry (AID 1870;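 active = percent response above a set limit, the screen-wide mean plus 3 SD, cut at about 130% in these data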;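 note: barcoded CIT2-GFP strain pooled with four other GFP strains with rapamycin as positive control; median GFP fluorescence per well over plate mean of DMSO wells so 100% = DMSO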). To be noted: 3 h, at 10 µM, stronger effect = higher value.
Test [4] can be described thus: modulators of LAP4-GFP expression in yeast, primary screen, S. cerevisiae, multiplex flow cytometry (AID 1873;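 active = GFP signal, as percent of the solvent control, above the screen mean plus 3 SD, about 149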). Particulars: 3 h, at 10 µM, stronger effect = higher value.
Test [5] is described as follows: modulators of AGP1-GFP expression in yeast TOR pathway, primary screen, cell-based, multiplex flow cytometry, S. cerevisiae (AID 1887;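 active = GFP signal above the screen-wide mean plus 3 SD, that is over about 124.5% of the solvent control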;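 note: AGP1-GFP fusion strain of S. cerevisiae within a five-strain barcoded multiplex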). To be noted: 3 h, at 10 µM, stronger effect = higher value.
Test [6] in a line: inhibitors of CD8+ T cell-vesicle binding, pilot screen, LFA-1/ICAM-1 modulator project, MLPCN validation set, flow cytometry (AID 2523;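 active = response below a set limit, under 55% cells CD8-positive and vesicle-bound, and CD8 cells' 90th-percentile brightness under 279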;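 for vesicle binding response: mean PE anti-B7-1 fluorescence of CD8+ cells relative to row control; 100% = QL9-loaded vesicles with DMSO vehicle in the same plate row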). To be noted: 2C mouse CD8+ T cells, at 7 µM, stronger effect = lower value; double positive events: measured here: CD8+/vesicle+ event percentage.
Test [7] concerns the target Integrin beta-1 (Homo sapiens) + Integrin alpha-4 (Homo sapiens) (UniProt P13612+P05556). As to the kind of experiment: inhibition of HUTS-21 binding to VLA-4, pilot screen, VLA-4 allosteric modulator project, U937 cells, HUTS-21 mAb, flow cytometry, validation set (AID 2674;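 active = inhibition above 50%, about 3 SD of the validation set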;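 note: antibody binding induced by the VLA-4 ligand LDV present at three times its Kd; 0% = LDV ligand with antibody and no compound and 100% = antibody without LDV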). Particulars: HUTS-21 LIBS mAb binding, at 6.7 µM, stronger effect = higher value, binding induced by LDV ligand.

Test [8] is described as follows: superoxide lowering in aged yeast cells, pilot screen, validation compound set (AID 2706;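 active = superoxide response below 65% of plate, a cut near 3 SD across the whole screen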;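 note: yeast exposed to compound for one week at 30 degrees C before staining; 100% = mean of all compound wells on the same plate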). Particulars: S. cerevisiae aging, superoxide DHE fluorescence; at 10 µM; stronger effect = lower value.
In test [9] the target is Beta-adrenergic receptor kinase 1 (Homo sapiens) (UniProt P25098). As to the kind of experiment: GRK2 binders displacing RNA aptamer, biochemical, validation, human GRK2, bead flow cytometry (AID 488806;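 active = aptamer binding inhibition above 30%, about 3 SD of noise from non-fluorescent compounds; inactive = inhibition at or below 30%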). Particulars: bead-bound GRK2, FAM-aptamer displacement, at 10 µM, stronger effect = higher value.
Test [10] concerns the target Beta-2 adrenergic receptor (Homo sapiens) (UniProt P07550). As to the kind of experiment: beta2AR agonists driving receptor internalization, pilot screen, cell-based, FAP fluorogen, flow cytometry, validation set (AID 504459;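 active = percent response above 42, roughly 3 SD of non-fluorescent test compounds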;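 note: agonist-driven loss of surface beta2AR via internalization measured by FAP dye flow cytometry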). To be noted: Am2.2-beta2AR cells, FAP surface receptor flow cytometry; at 10 µM; stronger effect = higher value.
Test [11] addresses AP-2 complex subunit beta (Homo sapiens) (UniProt P63010). The experiment in a line: inhibitors of arrestin peptide binding to AP2, pilot screen, biochemical, validation set, GST-AP2 beads, flow cytometry (AID 504541;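 active = inhibition above 54%, about 3 SD of non-fluorescent compounds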;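 note: AP2 carries R879A mutation and is captured from E. coli lysate; bead-bound FITC arrestin peptide fluorescence measuring arrestin peptide binding to AP2; 0% = DMSO wells and 100% = excess unlabeled arrestin peptide control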). To be noted: FITC arrestin peptide, at 10 µM, stronger effect = higher value, AP2 beta2 appendage fragment, R879A mutant.
Test [12] in a line: yeast V-ATPase proton transport modulators, S. cerevisiae, pHLuorin, HTS validation (AID 504600; in the data active = response above about 15%;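 note: plate controls were DMSO for no effect and reference compound for full effect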). Particulars: S. cerevisiae pHLuorin cytosolic pH, at 10 µM, stronger effect = higher value.
The test system of test [13] is anti-desmoglein-3 scFv antibody binding to human DSG3. The experiment in a line: inhibitors of anti-DSG3 scFv binding to DSG3, pilot screen, biochemical, validation compound set, bead-based, flow cytometry (AID 588368;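 active = binding below the plate cutoff, the plate median minus 3 SD, with a reading above zero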;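 note: signal is the median channel fluorescence of bead-bound GFP antibody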). Particulars: Protein G beads, DSG3-Fc, scFv-GFP binding, at 10 µM, stronger effect = lower value.
Test [14] in a line: inhibitors of fungal efflux pumps CDR1, CDR2, MDR1, pilot screen, validation compound set, multiplex, phenotypic (AID 588506;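 active = efflux inhibition above 0.42, the validation set average plus 4 SD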;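 note: Nile Red retained in cells so higher fluorescence means more efflux inhibition; 0 = negative control wells and 1 = enniatin B 25 µM full block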). Particulars: S. cerevisiae pump-expressing triplex, Nile Red efflux flow cytometry; at 10 µM; stronger effect = higher value; the pumps come from Candida albicans.
In test [15] the target is ATP-binding cassette sub-family B member 6 (Homo sapiens) (UniProt Q9NP58). The experiment in a line: ABCB6 transporter inhibitors, pilot screen, K562-ABCB6 cells, flow cytometry, validation set (AID 588550).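 Note: 0% = DMSO wells and 100% = benzethonium chloride 70 µM positive control.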 To be noted: K562-ABCB6 porphyrin accumulation, 1 h, at 10 µM, stronger effect = higher value.
The nature of test [16]: promoters of myeloid differentiation in arrested cells, primary screen, cell-based, GFP/MAC1 double positive, flow cytometry, validation set (AID 588685;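 active = differentiation response of at least 50%, scaled between solvent and reference control, from cells with both markers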;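 note: compound exposure lasts four days before antibody staining and flow analysis; 0% = DMSO wells and 100% = 5 µM fulvestrant positive control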). To be noted: ER-HoxA9 marrow cells, stronger effect = higher value, normalized: vehicle 0, fulvestrant 100.

Results filed as inconclusive are left out. Active and inactive are the calls of the source.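 Rule for the calls, unless noted: active = inhibition above the screen-wide mean plus 3 SD, about 51%; inactive = the rest.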

Beta-adrenergic receptor kinase 1 (Homo sapiens), sequence (P25098 whole entry, looked up): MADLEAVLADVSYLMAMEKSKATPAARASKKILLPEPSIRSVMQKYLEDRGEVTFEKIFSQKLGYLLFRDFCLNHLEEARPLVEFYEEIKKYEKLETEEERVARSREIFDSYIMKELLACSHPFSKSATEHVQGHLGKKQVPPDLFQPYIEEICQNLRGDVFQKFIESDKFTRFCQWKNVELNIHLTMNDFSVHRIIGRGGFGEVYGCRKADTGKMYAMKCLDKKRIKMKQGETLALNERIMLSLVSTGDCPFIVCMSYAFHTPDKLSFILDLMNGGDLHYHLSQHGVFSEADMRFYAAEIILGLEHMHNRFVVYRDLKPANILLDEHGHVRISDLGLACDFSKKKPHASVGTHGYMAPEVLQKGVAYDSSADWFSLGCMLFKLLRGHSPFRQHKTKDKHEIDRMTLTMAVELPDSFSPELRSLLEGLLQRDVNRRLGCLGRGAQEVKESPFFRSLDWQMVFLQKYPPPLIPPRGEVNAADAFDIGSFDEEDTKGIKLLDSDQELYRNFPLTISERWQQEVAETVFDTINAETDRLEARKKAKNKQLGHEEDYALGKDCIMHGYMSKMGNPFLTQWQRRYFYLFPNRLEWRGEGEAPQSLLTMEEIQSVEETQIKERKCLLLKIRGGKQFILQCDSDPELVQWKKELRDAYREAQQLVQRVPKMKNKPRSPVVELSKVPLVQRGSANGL
ATP-binding cassette sub-family B member 6 (Homo sapiens), sequence (Q9NP58 whole entry, looked up): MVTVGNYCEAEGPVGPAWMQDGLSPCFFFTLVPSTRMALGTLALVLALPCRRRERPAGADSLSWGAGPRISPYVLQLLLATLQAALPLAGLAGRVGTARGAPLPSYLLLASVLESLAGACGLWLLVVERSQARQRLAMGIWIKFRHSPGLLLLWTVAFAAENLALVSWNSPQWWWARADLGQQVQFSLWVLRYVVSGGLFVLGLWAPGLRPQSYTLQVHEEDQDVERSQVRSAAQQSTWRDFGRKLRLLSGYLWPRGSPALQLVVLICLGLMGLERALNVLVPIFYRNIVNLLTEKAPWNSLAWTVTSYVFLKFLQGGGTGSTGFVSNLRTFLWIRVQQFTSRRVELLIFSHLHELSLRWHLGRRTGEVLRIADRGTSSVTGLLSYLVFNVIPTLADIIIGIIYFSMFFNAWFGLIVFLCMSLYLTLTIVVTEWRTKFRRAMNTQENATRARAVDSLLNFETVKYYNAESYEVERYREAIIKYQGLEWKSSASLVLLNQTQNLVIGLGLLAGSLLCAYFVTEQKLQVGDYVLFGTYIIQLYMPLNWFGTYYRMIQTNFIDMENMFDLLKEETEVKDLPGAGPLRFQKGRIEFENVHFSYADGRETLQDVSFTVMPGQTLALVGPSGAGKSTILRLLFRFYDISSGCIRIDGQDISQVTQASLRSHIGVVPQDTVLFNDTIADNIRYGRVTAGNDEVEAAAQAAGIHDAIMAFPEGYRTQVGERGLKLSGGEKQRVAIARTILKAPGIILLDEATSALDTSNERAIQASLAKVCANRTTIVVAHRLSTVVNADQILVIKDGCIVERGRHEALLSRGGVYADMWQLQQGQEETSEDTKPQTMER
Beta-2 adrenergic receptor (Homo sapiens), sequence (P07550 whole entry, looked up): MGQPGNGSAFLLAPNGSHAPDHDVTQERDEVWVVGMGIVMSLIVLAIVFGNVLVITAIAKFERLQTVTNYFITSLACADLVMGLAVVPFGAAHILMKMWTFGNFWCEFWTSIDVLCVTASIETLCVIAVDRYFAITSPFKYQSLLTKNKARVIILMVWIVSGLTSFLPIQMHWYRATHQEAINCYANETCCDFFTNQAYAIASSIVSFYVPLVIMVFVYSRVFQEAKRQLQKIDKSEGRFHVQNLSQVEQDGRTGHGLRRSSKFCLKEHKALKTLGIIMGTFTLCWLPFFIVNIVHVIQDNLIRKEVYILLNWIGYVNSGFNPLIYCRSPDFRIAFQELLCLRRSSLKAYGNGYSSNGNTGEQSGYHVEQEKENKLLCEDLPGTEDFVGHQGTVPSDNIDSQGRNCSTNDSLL
Integrin beta-1 (Homo sapiens) + Integrin alpha-4 (Homo sapiens), sequence (P05556 whole entry, looked up): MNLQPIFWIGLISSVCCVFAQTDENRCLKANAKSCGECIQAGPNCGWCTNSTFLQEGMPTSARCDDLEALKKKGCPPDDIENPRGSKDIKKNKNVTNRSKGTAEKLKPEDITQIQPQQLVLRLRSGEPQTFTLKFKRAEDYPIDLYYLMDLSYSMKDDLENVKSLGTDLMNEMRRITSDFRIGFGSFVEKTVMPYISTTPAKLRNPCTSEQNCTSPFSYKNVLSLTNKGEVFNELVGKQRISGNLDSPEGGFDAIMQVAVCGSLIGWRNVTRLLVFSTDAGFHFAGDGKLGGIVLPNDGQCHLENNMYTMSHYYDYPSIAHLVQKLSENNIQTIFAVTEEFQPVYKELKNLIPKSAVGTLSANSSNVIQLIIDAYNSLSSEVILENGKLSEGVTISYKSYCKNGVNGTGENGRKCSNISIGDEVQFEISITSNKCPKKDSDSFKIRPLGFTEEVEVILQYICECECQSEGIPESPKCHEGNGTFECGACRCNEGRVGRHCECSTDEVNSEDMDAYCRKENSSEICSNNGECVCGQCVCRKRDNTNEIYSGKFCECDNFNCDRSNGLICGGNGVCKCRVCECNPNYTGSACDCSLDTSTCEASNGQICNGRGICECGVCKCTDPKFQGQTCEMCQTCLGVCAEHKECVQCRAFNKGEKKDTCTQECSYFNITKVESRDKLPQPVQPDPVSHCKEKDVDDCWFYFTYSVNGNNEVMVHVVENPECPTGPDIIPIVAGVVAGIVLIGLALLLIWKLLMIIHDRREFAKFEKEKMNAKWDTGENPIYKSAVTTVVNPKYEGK
Integrin beta-1 (Homo sapiens) + Integrin alpha-4 (Homo sapiens), sequence (P13612 whole entry, looked up): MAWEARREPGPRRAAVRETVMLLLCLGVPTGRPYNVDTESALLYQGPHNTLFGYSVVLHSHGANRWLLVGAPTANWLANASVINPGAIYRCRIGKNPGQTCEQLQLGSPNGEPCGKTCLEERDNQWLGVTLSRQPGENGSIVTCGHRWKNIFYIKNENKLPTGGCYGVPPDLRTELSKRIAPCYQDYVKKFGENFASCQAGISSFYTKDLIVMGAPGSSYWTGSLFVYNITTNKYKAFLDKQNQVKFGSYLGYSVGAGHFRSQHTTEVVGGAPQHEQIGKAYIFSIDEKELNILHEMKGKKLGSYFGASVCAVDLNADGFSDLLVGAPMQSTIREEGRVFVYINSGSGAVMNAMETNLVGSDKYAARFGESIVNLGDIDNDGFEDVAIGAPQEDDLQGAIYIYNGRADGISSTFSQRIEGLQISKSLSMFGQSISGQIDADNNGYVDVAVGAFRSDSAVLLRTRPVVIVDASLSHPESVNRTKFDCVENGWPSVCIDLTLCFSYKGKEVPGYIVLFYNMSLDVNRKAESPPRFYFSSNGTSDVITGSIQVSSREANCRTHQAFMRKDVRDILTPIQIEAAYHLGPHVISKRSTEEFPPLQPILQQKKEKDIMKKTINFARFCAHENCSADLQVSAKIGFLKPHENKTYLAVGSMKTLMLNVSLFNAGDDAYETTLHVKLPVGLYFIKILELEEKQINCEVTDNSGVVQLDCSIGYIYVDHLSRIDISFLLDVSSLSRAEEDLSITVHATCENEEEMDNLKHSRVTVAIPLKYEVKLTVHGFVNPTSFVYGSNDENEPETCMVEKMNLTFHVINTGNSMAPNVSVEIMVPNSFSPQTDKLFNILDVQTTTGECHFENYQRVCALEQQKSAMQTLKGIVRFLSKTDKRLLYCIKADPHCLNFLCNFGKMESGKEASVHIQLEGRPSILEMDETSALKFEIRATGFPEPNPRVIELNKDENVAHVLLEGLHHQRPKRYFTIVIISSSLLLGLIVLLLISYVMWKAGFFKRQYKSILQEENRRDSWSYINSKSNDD
AP-2 complex subunit beta (Homo sapiens), sequence (P63010 whole entry, looked up, the tested form may be a part, one chain of several): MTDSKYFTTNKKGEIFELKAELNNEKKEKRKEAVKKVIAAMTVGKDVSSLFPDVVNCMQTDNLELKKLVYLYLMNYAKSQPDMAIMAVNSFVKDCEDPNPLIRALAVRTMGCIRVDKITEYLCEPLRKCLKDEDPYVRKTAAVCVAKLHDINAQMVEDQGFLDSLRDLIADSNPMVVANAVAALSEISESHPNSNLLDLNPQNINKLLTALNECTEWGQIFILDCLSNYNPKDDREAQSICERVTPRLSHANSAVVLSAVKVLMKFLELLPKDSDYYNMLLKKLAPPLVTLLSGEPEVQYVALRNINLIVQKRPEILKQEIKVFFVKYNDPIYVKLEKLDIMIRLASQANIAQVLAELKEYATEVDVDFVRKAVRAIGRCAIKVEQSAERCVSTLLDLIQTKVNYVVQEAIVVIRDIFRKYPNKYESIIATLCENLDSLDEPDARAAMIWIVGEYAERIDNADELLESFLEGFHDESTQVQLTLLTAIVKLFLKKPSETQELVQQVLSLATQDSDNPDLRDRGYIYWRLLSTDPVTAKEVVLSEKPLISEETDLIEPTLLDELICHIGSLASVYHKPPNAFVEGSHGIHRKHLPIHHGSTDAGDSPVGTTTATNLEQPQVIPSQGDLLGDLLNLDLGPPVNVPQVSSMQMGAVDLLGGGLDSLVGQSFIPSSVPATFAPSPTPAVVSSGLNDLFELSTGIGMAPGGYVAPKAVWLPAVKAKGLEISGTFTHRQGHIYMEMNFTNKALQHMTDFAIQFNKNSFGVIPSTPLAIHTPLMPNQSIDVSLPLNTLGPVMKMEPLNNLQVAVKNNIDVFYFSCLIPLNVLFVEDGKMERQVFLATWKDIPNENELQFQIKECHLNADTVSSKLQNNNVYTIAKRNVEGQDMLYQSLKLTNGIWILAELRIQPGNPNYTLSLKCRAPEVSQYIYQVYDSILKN

For the molecule `O=C(O)CCCCCNC(=O)Nc1ccc2c(c1)OCCO2`, in test [1], the percent of DMSO control GFP is 101% (inactive). In addition, the figures for the GFP response vs DMSO in test [2] and in test [4] were 115% (inactive) and 77% (inactive), respectively. Also, the percent response of DMSO control in [3] is 112% (inactive). The GFP response, % of DMSO in test [5] was 91.2% (inactive). Further, the double positive events in test [6] is 49.7%. In test [6], the vesicle binding response was 207% (inactive). Also, the inhibition in test [7] is -12% (inactive); in test [11], -7.04% (inactive); in test [15] it was 7% (inactive). In addition, in test [8], the superoxide response (% of plate) was 105% (inactive). Besides, the aptamer binding inhibition in [9] is -3% (inactive). Further, the response in [10] was -9.55% (inactive); in test [12], -4.4% (inactive). In addition, the binding (% of control) in test [13] is 108% (inactive). Besides, in [14], the efflux inhibition (fraction of control) was 0.12 (inactive). For the same molecule, the differentiation response in test [16] is -3.28% (inactive).
With `COc1ccccc1N1C(=O)C2CC(C)=C(C)CC2C1=O` (stereo not given), the percent of DMSO control GFP in [1] is 103% (inactive). Moreover, the GFP response vs DMSO was 102% (inactive) in test [2] and 85.2% (inactive) in [4]. For the same molecule, the percent response of DMSO control in test [3] is 99.3% (inactive). Moreover, the GFP response, % of DMSO in [5] was 104% (inactive). The molecule also returned a double positive events in test [6] of 63%. In addition, in test [6], the vesicle binding response is 164% (inactive). In addition, the inhibition in test [7] is 19.7% (inactive); in [11], -31.7% (inactive); in [15], 4% (inactive). Also, the superoxide response (% of plate) in [8] was 109% (inactive). Moreover, the aptamer binding inhibition in test [9] was 11% (inactive). The response in [10] was 4.23% (inactive); in test [12], 2.17% (inactive). The binding (% of control) in test [13] was 99% (inactive). The efflux inhibition (fraction of control) in test [14] was -0.06 (inactive). The differentiation response in test [16] was -3.4% (inactive).
With `OC(C#CCN1CCCC1)(c1ccccc1)c1cccnc1` (stereo not given), the percent of DMSO control GFP in [1] is 98.9% (inactive). Further, the GFP response vs DMSO is 101% (inactive) in test [2] and 103% (inactive) in [4]. Also, in test [3], the percent response of DMSO control is 98.3% (inactive). Also, the GFP response, % of DMSO in test [5] is 107% (inactive). In addition, the double positive events in test [6] came out at 60.3%. Also, the vesicle binding response in test [6] was 166% (inactive). The results for the inhibition in test [7], in [11] and in [15] were 11.7% (inactive), -2.57% (inactive) and -14% (inactive), respectively. Moreover, in [8], the superoxide response (% of plate) was 83.2% (inactive). The aptamer binding inhibition in test [9] is 6% (inactive). For the same molecule, the response in test [10] was -14.6% (inactive); in test [12] it was 1.86% (inactive). For the same molecule, the binding (% of control) in [13] was 108% (inactive). In addition, the efflux inhibition (fraction of control) in [14] is -0.09 (inactive). For the same molecule, the differentiation response in [16] was 14.7% (inactive).
For the molecule `CCOC(=O)C1=C(C)NC(C)=C(C(=O)OC)C1c1cccc(Cl)c1Cl` (stereo not given), in test [1], the percent of DMSO control GFP is 88.4% (inactive). Also, the GFP response vs DMSO in test [2] was 125% (inactive); in test [4], 79.2% (inactive). The percent response of DMSO control in [3] was 104% (inactive). In addition, the GFP response, % of DMSO in test [5] was 80.3% (inactive). This molecule also had a double positive events in test [6] of 65.9%. In addition, in [6], the vesicle binding response was 193% (inactive). The inhibition in [7] was 5.49% (inactive); in test [11], -0.86% (inactive); in test [15] it was 9% (inactive). For the same molecule, the superoxide response (% of plate) in [8] is 121% (inactive). The aptamer binding inhibition in test [9] was 6% (inactive). Further, the results for the response in test [10] and in test [12] were -8.07% (inactive) and -0.17% (inactive), respectively. Moreover, the binding (% of control) in test [13] is 106% (inactive). Moreover, the efflux inhibition (fraction of control) in test [14] is -0.28 (inactive). In test [16], the differentiation response was 0% (inactive).
As for `CC12COC3(C(=O)Nc4ccc(F)cc4)CC1CCC32C` (stereo not given), in test [1], the percent of DMSO control GFP is 94.2% (inactive). For the same molecule, the GFP response vs DMSO in [2] is 126% (inactive); in test [4], 73.7% (inactive). Moreover, the percent response of DMSO control in test [3] was 107% (inactive). Besides, the GFP response, % of DMSO in test [5] is 85.9% (inactive). Further, the double positive events in [6] came out at 65.7%. In addition, the vesicle binding response in test [6] is 157% (inactive). Moreover, the inhibition was 8.4% (inactive) in test [7], -2.28% (inactive) in test [11] and 10% (inactive) in test [15]. For the same molecule, in test [8], the superoxide response (% of plate) is 99.2% (inactive). Moreover, the aptamer binding inhibition in test [9] was 1% (inactive). For the same molecule, the results for the response in [10] and in [12] were -12.6% (inactive) and -3.14% (inactive), respectively. Besides, the binding (% of control) in test [13] was 102% (inactive). The efflux inhibition (fraction of control) in [14] was 0.3 (inactive). In addition, in test [16], the differentiation response is -1.64% (inactive).
